Hit rate of the full screen: of about 310,000 compounds, about 17,000 (5.5%) were called active. A call without a number means that no potency is given here. About 11% were inconclusive and are not listed. The sample as a whole holds a higher share of actives than the screen did. Unmarked numbers belong to inactive results. The call rests on the fitted dose curve; in most records, active means well fitted inhibition curve with a large enough effect; inconclusive means small, poorly fitted or top-dose-only effect, or effect the other way; inactive means no such curve, though single readings can be large or run the other way.
Target: Nuclear receptor ROR-gamma (Mus musculus) (UniProt P51450)
Test: qHTS for inhibitors of ROR gamma transcriptional activity; further: nearly all actives have a fitted effect of over 60% in size
Conditions: Drosophila S2 Gal4-RORgamma UAS-luciferase reporter, 20 h; series mostly up to 53.6 µM
In short: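 Stably transfected Drosophila Schneider cells are the test system, with ROR gamma fused to Gal4 and luciferase under UAS control; luminescence is read after 20 hr of 700 uM copper sulfate induction at ambient temperature.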
Potency means the concentration at half of the fitted maximal effect.

Sequence of Nuclear receptor ROR-gamma (Mus musculus) (P51450 whole entry, looked up): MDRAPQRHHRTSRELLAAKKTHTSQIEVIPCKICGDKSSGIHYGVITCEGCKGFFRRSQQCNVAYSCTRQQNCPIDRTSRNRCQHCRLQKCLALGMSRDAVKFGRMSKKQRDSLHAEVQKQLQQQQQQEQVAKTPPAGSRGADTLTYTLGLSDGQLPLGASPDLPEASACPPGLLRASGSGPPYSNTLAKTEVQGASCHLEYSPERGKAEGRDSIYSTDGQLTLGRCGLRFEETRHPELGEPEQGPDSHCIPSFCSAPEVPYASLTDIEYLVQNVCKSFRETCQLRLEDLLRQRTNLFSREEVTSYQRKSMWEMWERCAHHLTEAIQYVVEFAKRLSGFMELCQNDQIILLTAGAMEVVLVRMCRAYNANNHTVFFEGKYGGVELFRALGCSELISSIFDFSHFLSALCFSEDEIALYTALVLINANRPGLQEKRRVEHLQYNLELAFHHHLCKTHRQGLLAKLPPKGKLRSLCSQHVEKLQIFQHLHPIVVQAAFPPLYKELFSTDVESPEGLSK

Row | SMILES | Potency | activity change, negative = inhibition
1 | Cc1cccc(COc2ccccc2/C=N/Nc2ccc([N+](=O)[O-])cc2)c1 | inactive | –
2 | S=C(NCc1cccnc1)Nc1ccc(Cl)cc1Cl | inactive | –
3 | Cc1nn(C)cc1S(=O)(=O)N1CCN(c2ccc(F)cc2)CC1 | inactive | –
4 | CC(=N\NC(=O)c1cc(Br)ccc1O)/C(=N/O)C(=O)Nc1ccccc1 | 7.94 µM (active) | –
5 | CCOC(=O)c1ccc(N2C(=O)CC(Sc3nc(O)c(CC)c(=O)[nH]3)C2=O)cc1 (centres undefined) | inactive | –
6 | CCn1c(=S)sc2c(=O)n(CC(=O)Nc3cccc(Br)c3)c(C)nc21 | inactive | –
7 | COC(c1ccccc1)(c1ccccc1)C(Oc1nc(C)cc(C)n1)C(=O)O (centres undefined) | inactive | –
8 | Cc1cccc2[nH]c(CN(C)C(=O)C3CCC(=O)N(CCc4ccccc4)C3)nc12 (centres undefined) | inactive | –
9 | CCOc1ccc(S(=O)(=O)Nc2nc3cc(OC)ccc3s2)cc1 | inactive | –
10 | O=C(Nc1ccncc1)c1ccc(Cl)c([N+](=O)[O-])c1 | inactive | –
11 | CC(=O)c1nn(-c2cccc(C(F)(F)F)c2)c(=O)[nH]c1=O | inactive | –
12 | COc1cc(C2C(C(=O)c3ccco3)=C(O)C(=O)N2c2cc(C)on2)ccc1OCc1ccccc1 (centres undefined) | inactive | –
13 | CCOc1ccccc1N1CN(Cc2ccccc2)CNC1=S | 4.47 µM (active) | –
14 | Cc1cc(C)cc(C(=O)OCC(=O)NCCNC(=O)COC(=O)c2cc(C)cc(C)c2)c1 | 0.0708 µM (active) | –
15 | Cc1nnc(N/N=C/C2CC=CCC2)[nH]c1=O (centres undefined) | 11.2 µM (active) | –
16 | COc1ccc(C(=O)N[C@H](C(=O)NCc2ccccc2)C(C)C)cc1 | inactive | –
17 | NC(=O)c1c(Nc2nc3c(F)cccc3s2)sc2c1CCCC2 | 12.6 µM (active) | –
18 | Cn1c(=O)oc2cc(S(=O)(=O)NCCC(=O)NCc3ccccc3Cl)ccc21 | inactive | –
19 | COc1cc(Nc2nc3ccc(Cl)cc3n3cnnc23)cc(OC)c1OC | inactive | –
20 | Cc1cc(C)c2c(NC(=O)C3CC3)nn(C)c2n1 | inactive | –
21 | CSc1ncc(Cl)c(C(=O)Nc2cc(C)ccc2C)n1 | inactive | –
22 | O=C(C1CCCN(S(=O)(=O)c2ccc([N+](=O)[O-])cc2)C1)N1CCCCC1 (centres undefined) | inactive | –
23 | COc1ccc(CCNC(=O)c2ccccc2OCc2ccccc2)cc1 | inactive | –

Row | SMILES | Potency | activity change, negative = inhibition
24 | CC(CN1CCC(n2nccc2NC(=O)C2CCCC2)CC1)c1ccccc1 (centres undefined) | inactive | –
25 | O=C(NC1CCCC1)C(c1ccco1)N(C(=O)c1ccco1)c1ccc(F)cc1 (centres undefined) | inactive | –
26 | CCCC[C@]12Cc3cc(OC)c(OC)cc3C(O1)C1=C(CC3(CCCCC3)OC1=O)O2 | – | 3.02% [at 10 µM]
27 | COC(=O)[C@@H]1CCCN1C(=O)c1cc(COc2cccc3cccnc23)on1 | inactive | –
28 | CCn1ccnc1CNC(=O)CC1C(=O)NCCN1Cc1ccc(F)cc1Cl (centres undefined) | inactive | –
29 | COc1ccccc1-c1n[nH]c2c1[C@H](C)CC[C@H]2C(C)C | 3.16 µM (active) | –
30 | CCc1ccc(Oc2coc3cc(O)ccc3c2=O)cc1 | inactive | –
31 | Cc1cc(Nc2ccccc2)nc(N)n1 | inactive | –
32 | O=C(O)c1ccc(/C=N/NC(=O)c2ccc(Br)cc2)cc1 | inactive | –
33 | COc1ccc(-n2c(C)csc2=S)cc1 | inactive | –
34 | COc1ccc(C2NC(=O)N(C)C(C)=C2[N+](=O)[O-])cc1 (centres undefined) | inactive | –
35 | CCc1ccc(NC(=O)NC(C)c2ccc3c(c2)OCO3)cc1 (centres undefined) | inactive | –
36 | Cc1cccc(C(=O)N2CCC(c3nc4ccccc4s3)CC2)c1 | inactive | –
37 | CCCc1cc(C(=O)N2CCCC(CO)(CCCc3ccccc3)C2)n(C)n1 (centres undefined) | inactive | –
38 | NNC(=O)c1ccc(Cl)cc1Cl | inactive | –
39 | O=C(C1CC(=O)N(C2CCCCC2)C1)N1CCN(c2ccccc2)CC1 (centres undefined) | inactive | –
40 | Fc1ccc(-c2ccc(CNCc3ccccn3)o2)cc1Cl | 11.2 µM (active) | –
41 | COc1cc(/C=C2\SC(=O)NC2=O)ccc1OCc1ccc(Cl)nc1 | inactive | –
42 | Cc1coc2c1c(C)cc1oc(=O)c(CC(=O)NCC(=O)N[C@H](C(=O)O)C(C)C)c(C)c12 | inactive | –
43 | CC(Sc1nnc(CNC(=O)c2ccccc2F)n1C)C(=O)Nc1nccs1 (centres undefined) | inactive | –
44 | CCOC(=O)C1=C(c2ccccc2)NC(=O)NC1c1cc(OCC)c(O)c([N+](=O)[O-])c1 (centres undefined) | inactive | –
45 | Cc1nc(-c2ccccc2)sc1-c1nnc(C2CC2)o1 | inactive | –
46 | CCCCC(CCC(=O)Nc1ccc(C(=O)OCC)cc1)C(=O)O (centres undefined) | inactive | –

Row | SMILES | Potency | activity change, negative = inhibition
47 | Cn1c(-c2sccc2OCc2cccc(C(F)(F)F)c2)n[nH]c1=S | 4.47 µM (active) | –
48 | Cc1ccc(CNS(=O)(=O)c2ccc3c(c2)N(C)CCO3)cc1 | inactive | –
49 | Cc1cc(C)n(-c2nc(SCC(=O)N3CCCC3)c3c4c(sc3n2)CCCC4)n1 | 6.31 µM (active) | –
50 | O=C(NCc1cccc(Cl)c1)C1CCN(c2nnc(N3CCCC3=O)s2)CC1 | inactive | –
51 | CN(c1ccc(OCC(=O)O)cc1)S(=O)(=O)c1ccc2ccccc2c1 | inactive | –
52 | NC(N)=N/N=C/c1ccc(Cl)c([N+](=O)[O-])c1 | inactive | –
53 | O=C(N/N=C/c1cc(Cl)cc([N+](=O)[O-])c1O)C(O)(c1ccccc1)c1ccccc1 | 1 µM (active) | –
54 | COc1ccccc1OCCNC(=O)CCNC(=O)c1ccccc1Cl | inactive | –
55 | OC(COc1ccc(F)cc1Cl)CN1CCc2ccccc2C1 (centres undefined) | inactive | –
56 | Clc1ccc(-c2nc3ccccn3c2CN2CCSCC2)cc1 | 12.6 µM (active) | –
57 | COc1ccc(C(C(=O)NC(C)(C)C)N(Cc2ccc(F)cc2)C(=O)CCC(=O)Nc2cc(C)on2)cc1 (centres undefined) | inactive | –
58 | COc1cccc(CNC(=O)CCCC(=O)Nc2cccc([N+](=O)[O-])c2)c1 | inactive | –
59 | COc1ccccc1NC(=O)C1=C(C)Nc2ncnn2C1c1ccc(C)o1 (centres undefined) | inactive | –
60 | O=C1N=C(N2CCc3ccccc3C2)S/C1=C\c1ccc(O)cc1 | 1.12 µM (active) | –
61 | CCOC(=O)CNC(=O)CSc1nnc(-c2cccc(OC)c2)n1CC | inactive | –
62 | O=C(CC(O)(C(F)(F)F)C(F)(F)F)Nc1ccc(Cl)c(Cl)c1 | 5.01 µM (active) | –
63 | Cc1cccc(-c2nc3ccccc3c(=O)n2NC(=O)Cc2ccc(Cl)cc2)c1 | inactive | –
64 | COC(=O)CN1C(=O)[C@H]2[C@@H](/C=C/c3ccccc3)N3C(=O)CN(Cc4ccccc4)C(=O)[C@@]3(Cc3ccccc3)[C@H]2C1=O | inactive | –
65 | Cc1ccc(S(=O)(=O)c2nc(-c3cccs3)oc2NCc2cccnc2)cc1 | inactive | –
66 | NS(=O)(=O)c1ccc2nc(NC(=O)CS(=O)(=O)c3ccc(F)cc3)sc2c1 | inactive | –
67 | COc1ccc(Sc2nc(-c3ccccc3)ncc2OC)cc1 | inactive | –
68 | O=C(c1ccccc1)c1ccc(C(=O)N2CCN(c3ccccc3)CC2)cc1 | inactive | –
69 | CS(=O)(=O)c1sc(C(=O)NC(=S)Nc2ccc(OC(F)(F)F)cc2)c2c1C=CCC2 | 7.08 µM (active) | –

— PubChem BioAssay AID2551 (National Center for Advancing Translational Sciences (NCATS), 2010)
